The values below come from PubChem BioAssay.

Structures are written as SMILES. “And” between values parts separate entries of the source, which are not always exact repeats. Identical values can stand only once. The source made the active and inactive calls.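 The calls were made as follows, unless noted: active = compounds whose cell count with miR-34 switched on is under 0.7 times the count with it off; inactive = the rest.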

The nature of test [1]: sensitizers of A549 cells to miR-34 induction, primary screen, imaging, A549 dox-inducible miR-34, nuclei and caspase counts (AID 1347080). Also: test concentration not given here. The settings on record: A549 miR-34 inducible, Hoechst nuclei count, 48 h.
Test [2] can be described thus: survival rescue of mitochondrial mutant cells in low glucose, primary screen, MELAS cybrids, Rieske KO mouse fibroblasts, CellTiter-Glo (AID 1508586;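 active = mean z-score across replicates of 1.96 or higher in either the MELAS or the Rieske mutant cell line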;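 also: test concentration not given here; z relative to plate mean and SD of compound and empty wells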).
Test [3] in a line: viability rescue of complex I mutant cybrids, primary screen, cell-based, galactose medium, ATP luminescence (AID 1645843;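 active = z-score of at least 1.8 in each of two replicates, scored against plate mean and spread of sample wells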;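 also: positive z means more ATP and so rescue of galactose-driven cybrid death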). The settings on record: complex I mutant cybrid cells, 72 h, stronger effect = higher value.
The mark [4] stands for this setting: stronger effect = lower value, cell number ratio, induced over uninduced.
The mark [5] stands for this setting: measured here: relative caspase fold change +Dox/-Dox.
The mark [6] stands for this setting: measured here: total cells with miR-34 induction, stronger effect = lower value.
The mark [7] stands for this setting: measured here: total cells without miR-34 induction.
[8] abbreviates: MELAS cybrid survival, CellTiter-Glo 48 h, stronger effect = higher value.
Where [9] appears, read: Rieske KO mouse fibroblast survival, CellTiter-Glo 72 h.

As to `CN(C)c1ccc(C(=O)O)cc1`, the fold change in test [1] (setting [4]) is 0.927 (inactive); in test [1] (setting [5]) it was 0.253. The values for the cell count in test [1] (setting [6]) and in test [1] (setting [7]) were 8940 and 9650, respectively. Further, the z-score in test [2] (setting [8]) was -0.46 (inactive); in test [2] (setting [9]), 0.0916; in test [3] it was 0.71 (inactive).
Take `COc1cccc2c(=O)n(C(C)Cn3cccn3)cnc12` (stereo not given): the fold change was 0.936 (inactive) in test [1] (setting [4]) and 1.36 in test [1] (setting [5]). The cell count in test [1] (setting [6]) is 9030; in test [1] (setting [7]), 9650. Moreover, the z-score in test [2] (setting [8]) is -0.113 (inactive); in test [2] (setting [9]) it was -1.21; in test [3], -0.305 (inactive).
For the compound `O=C(Nc1n[nH]c(Cc2ccccc2)n1)N1CCN(c2ncccn2)CC1`, the fold change in test [1] (setting [4]) is 0.879 (inactive); in test [1] (setting [5]), 0.976. Further, the cell count came out at 8590 in test [1] (setting [6]) and 9760 in test [1] (setting [7]). For the same compound, the figures for the z-score in test [2] (setting [8]), in test [2] (setting [9]) and in test [3] were -0.0698, 4 and 0.005 (inactive), respectively.
Consider `Cc1ccc(-c2noc([C@@]34CC[C@@](C)(C(=O)O3)C4(C)C)n2)cc1Cl`, for which the figures for the fold change in test [1] (setting [4]) and in test [1] (setting [5]) were 0.896 (inactive) and 1.34, respectively. The cell count in test [1] (setting [6]) is 8140; in test [1] (setting [7]), 9090. The z-score in test [2] (setting [8]) is -0.00199 (inactive); in test [2] (setting [9]), -1.05; in test [3], -0.54 (inactive).
In the case of `Nc1ccn(C2OC(CO)C(O)C2O)c(=O)n1` (stereo not given), the fold change in test [1] (setting [4]) was 1.14 (inactive) and 0.906 (inactive); in test [1] (setting [5]), 0.982 and 0.86. For the same compound, the cell count in test [1] (setting [6]) was 2260 and 7940; in test [1] (setting [7]) it was 1990 and 8760. Further, the z-score in test [2] (setting [8]) was -0.137 (inactive); in test [2] (setting [9]), -0.441; in test [3], -1.19 (inactive).
Take `COc1cccc(OC)c1-c1ccc(C(=O)Nc2cccnc2)o1`: the fold change in test [1] (setting [4]) is 0.893 (inactive); in test [1] (setting [5]) it was 2.2. For the same compound, the cell count is 7930 in test [1] (setting [6]) and 8880 in test [1] (setting [7]). Also, the z-score is 0.0755 (inactive) in test [2] (setting [8]), 0.502 in test [2] (setting [9]) and -0.555 (inactive) in test [3].
`Cc1ccc(NS(=O)(=O)c2ccccc2)c(C(=O)O)c1`: the fold change in test [1] (setting [4]) is 0.888 (inactive); in test [1] (setting [5]), 0.521. Also, the cell count stood at 8960 in test [1] (setting [6]) and 10100 in test [1] (setting [7]). For the same compound, the values for the z-score in test [2] (setting [8]), in test [2] (setting [9]) and in test [3] were 0.391 (inactive), -0.208 and 0.425 (inactive), respectively.
For `CCCOc1ccc(CC(=O)O)cc1Cl`, the fold change was 0.877 (inactive) in test [1] (setting [4]) and 0.341 in test [1] (setting [5]). In addition, the cell count in test [1] (setting [6]) amounted to 8590; in test [1] (setting [7]), 9790. The z-score was 0.699 (inactive) in test [2] (setting [8]), 0.326 in test [2] (setting [9]) and 0.735 (inactive) in test [3].
Take `COc1ccccc1-c1noc(Cc2ccc3c(c2)OCO3)n1`: the fold change in test [1] (setting [4]) was 0.864 (inactive); in test [1] (setting [5]), 2.45. Further, the cell count in test [1] (setting [6]) worked out at 7680; in test [1] (setting [7]), 8890. Besides, the z-score was 0.0213 (inactive) in test [2] (setting [8]), 1.35 in test [2] (setting [9]) and 1.62 (inactive) in test [3].
Turning to `Cc1nc(-c2ccnc(N)n2)cn1Cc1c(Cl)cccc1Cl`, the fold change in test [1] (setting [4]) is 0.853 (inactive); in test [1] (setting [5]), 0.94. For the same compound, the results for the cell count in test [1] (setting [6]) and in test [1] (setting [7]) were 7950 and 9330, respectively. The z-score was -0.789 (inactive) in test [2] (setting [8]), 0.727 in test [2] (setting [9]) and -0.225 (inactive) in test [3].
Take `COc1cc(N=C(N)N=C(N)N)cc(OC)c1`: the fold change in test [1] (setting [4]) was 0.901 (inactive); in test [1] (setting [5]), 0.269. Moreover, the cell count in test [1] (setting [6]) stood at 8210; in test [1] (setting [7]), 9120. The z-score in test [2] (setting [8]) was 0.825 (inactive); in test [2] (setting [9]) it was -0.341; in test [3], 0.61 (inactive).
For the compound `O=C(Nc1ccccc1)c1ccn[nH]1`, the fold change was 0.856 (inactive) in test [1] (setting [4]) and 0.232 in test [1] (setting [5]). Also, the cell count is 7620 in test [1] (setting [6]) and 8910 in test [1] (setting [7]). For the same compound, the figures for the z-score in test [2] (setting [8]), in test [2] (setting [9]) and in test [3] were -0.292 (inactive), 0.207 and 0.49 (inactive), respectively.
Consider `O=C(Cc1noc2ccccc12)NCCOc1cccnc1`, for which the fold change in test [1] (setting [4]) was 0.924 (inactive); in test [1] (setting [5]), 1.95. In addition, the figures for the cell count in test [1] (setting [6]) and in test [1] (setting [7]) were 9890 and 10700, respectively. Moreover, the z-score in test [2] (setting [8]) is -0.132 (inactive); in test [2] (setting [9]), -0.425; in test [3], -0.56 (inactive).
Turning to `CC1(C)OC2CO[C@@]3(COS(N)(=O)=O)OC(C)(C)OC3C2O1` (stereo not given in full), the fold change in test [1] (setting [4]) was 0.947 (inactive) and 0.976 (inactive); in test [1] (setting [5]), 1.9 and 0.922. Besides, the cell count was 9570 and 9420 in test [1] (setting [6]); 10100 and 9650 in test [1] (setting [7]). Moreover, the z-score in test [2] (setting [8]) was 1.94 (inactive); in test [2] (setting [9]), -0.659; in test [3], 1.01 (inactive).
On to `CC(C)n1cc(-c2cc(C(=O)N(C)Cc3ccncc3)c3ccc(F)cc3n2)cn1`, for which the fold change in test [1] (setting [4]) is 0.897 (inactive); in test [1] (setting [5]) it was 1.79. Also, the cell count in test [1] (setting [6]) was found to be 8810; in test [1] (setting [7]), 9830. In addition, the z-score is -0.679 (inactive) in test [2] (setting [8]), 0.655 in test [2] (setting [9]) and -0.46 (inactive) in test [3].
With `COc1ccc2nc(Cn3cnc4cc(F)ccc4c3=O)[nH]c2c1`, the fold change in test [1] (setting [4]) is 0.891 (inactive); in test [1] (setting [5]), 1.56. Moreover, the cell count in test [1] (setting [6]) is 7880; in test [1] (setting [7]), 8840. The results for the z-score in test [2] (setting [8]), in test [2] (setting [9]) and in test [3] were -0.0496 (inactive), -0.0588 and -0.39 (inactive), respectively.
Take `CC(c1cccc(O)c1)N(C)C` (stereo not given): the fold change in test [1] (setting [4]) was 0.895 (inactive); in test [1] (setting [5]) it was 0.805. Also, the cell count in test [1] (setting [6]) was determined as 8630; in test [1] (setting [7]), 9640. Further, the z-score is -0.0784 (inactive) in test [2] (setting [8]), -0.273 in test [2] (setting [9]) and 0.205 (inactive) in test [3].
Consider `Cc1ccc(NC(=O)c2ccc3nccnc3c2)cn1`, for which the values for the fold change in test [1] (setting [4]) and in test [1] (setting [5]) were 0.855 (inactive) and 1.41, respectively. Besides, the values for the cell count in test [1] (setting [6]) and in test [1] (setting [7]) were 8560 and 10000, respectively. Besides, the z-score was 0.00943 (inactive) in test [2] (setting [8]), -0.47 in test [2] (setting [9]) and -0.48 (inactive) in test [3].
Regarding `O=C(COc1ccc(Cl)cc1)Nc1ccccc1C(=O)O`, the fold change in test [1] (setting [4]) is 0.906 (inactive); in test [1] (setting [5]), 0.574. In addition, the cell count in test [1] (setting [6]) turned out to be 8240; in test [1] (setting [7]), 9090. Moreover, the z-score in test [2] (setting [8]) is -0.363 (inactive); in test [2] (setting [9]), -0.206; in test [3], 0.885 (inactive).
Regarding `Cc1cc(-c2cccc(OC(C)C)c2)nc(N)n1`, the fold change in test [1] (setting [4]) is 0.871 (inactive); in test [1] (setting [5]), 1.62. Moreover, the results for the cell count in test [1] (setting [6]) and in test [1] (setting [7]) were 7710 and 8860, respectively. The results for the z-score in test [2] (setting [8]), in test [2] (setting [9]) and in test [3] were -1.21 (inactive), 0.889 and -0.56 (inactive), respectively.
